VACV Venus inh: vaccinia inhibition (Venus reporter). Vaccinia virus Venus reporter expression, fluorescence. Potency, µM (highest dose often 36.5 µM), inactives show top-dose activity change, negative = inhibition, most hits filed as inhibitors. actives 0.46% (n = 330,000); calls by dose curve; tested in A549 cells; also: potency is read from the fitted curve at half-maximal effect; nearly all actives have a fitted effect of over 30% in size
HCV inh: HCV inhibition; Huh7.5.1 HCVcc-Cre infection, luciferase reporter, 44 h; Potency, µM (top dose mostly 41.8 µM), without a hit: top-dose activity change, negative = inhibition, most hits filed as inhibitors; actives 3.4% (n = 340,000); active = well fitted inhibition curve with a large enough effect; inconclusive = small, poorly fitted or top-dose-only effect, or another doubt; inactive = no such curve, though single readings can be large or run the other way; also: potency is read from the fitted curve at half-maximal effect
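Infectious HCV cell culture screen: compound-treated cells (1,000/well, pre-plated 4 h) are infected with HCVcc-Cre at roughly 0.5 moi and grown 44 h. Infection is quantified by luciferase signal after 15 min substrate incubation at room temperature.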
VACV mCherry inh: vaccinia inhibition (mCherry reporter); Vaccinia virus mCherry reporter infection, fluorescence; actives 0.63% (n = 310,000); AID 720579; Potency, µM (top dose mostly 36.5 µM), for the others: at the top dose activity change, negative = inhibition, usual class: inhibitors; calls by dose curve; tested in A549 cells; also: potency is read from the fitted curve at half-maximal effect; nearly all actives have a fitted effect of over 35% in size
HCMV inh: inhibitors of human cytomegalovirus; HFF cells, HCMV-luciferase reporter, 72 h; stronger effect = lower value; activity change, negative = inhibition, % at 57.5 µM; actives 4.5% (n = 410,000); AID 1259415; in the data active = activity change below about -60%; inconclusive = no clear call, values can overlap the other calls; inactive = above about -39%
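HFF cells seeded 16 h at 37C, treated with compounds, infected with luciferase-reporter HCMV at MOI 1 PFU/cell; luciferase read at 72 h post infection, normalized to buffer-only and Salinomycin controls.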
FMDV inh: blocks foot and mouth disease virus | FMDV antiviral cell-based qHTS | AID 1159524 | Potency, µM (top dose mostly 57.9 µM), without a hit: at the top dose activity change, negative = inhibition, most hits filed as inhibitors | actives 1.2% (n = 410,000); calls by dose curve; tested in HEK293T cells; also: read-out not given here; potency is read from the fitted curve at half-maximal effect; nearly all actives have a fitted effect of over 45% in size
An asterisk follows results filed as active; i = inactive; ? = inconclusive; . = no result shown; [ ] = remark or other dose. Hits are enriched below; roughly 7.3% of the tested compounds scored in any of these assays. % is scaled to controls: 0 for no effect and ±100 for the full control effect.

SMILES	VACV Venus inh	HCV inh	VACV mCherry inh	HCMV inh	FMDV inh
COc1ccc(C2c3ccc4ccccc4c3Oc3ncn(CCCO)c(=N)c32)cc1 (centres undefined)	?	-25%	-19%	38	-28%
Cn1c(C(=O)NCc2cccs2)cc2oc3ccccc3c21	-2%	?	10µM*	-80*	12%
Cc1ccc(NCc2ccc(O)c3ncccc23)cc1	-9%	5.6µM*	i	-23	-5%
COc1ccc(-c2nc3ccc(C(=O)NCC(OC)OC)cc3nc2-c2ccc(OC)cc2)cc1	-10%	?	-1%	-60*	?
COC(=O)C1=C(C)N(Cc2ccccc2)C(=NCc2ccc3c(c2)OCO3)N[C@H]1c1ccccc1	-29%	?	-13%	-4	-22%
CCN(CC)CCN(C(=O)c1ccc(C(=O)OC)cc1)c1nc2ccc(Cl)cc2s1	-5%	.	-9%	2	-3%
CCN(Cc1ccccc1)S(=O)(=O)c1cc(C(=O)NC2CCCCCC2)ccc1OC	-29%	?	?	-32	8%
O=C(CSc1nnc(C2CC2)n1CC1CCCO1)Nc1ccc(Cl)cc1 (centres undefined)	-9%	-7%	i	22	28%
Cc1ccc(NC(=O)Nc2cccn(Cc3c(F)cccc3Cl)c2=O)cc1	.	11µM*	.	33	0%
CCC(C)(C)NC(=O)C(c1ccc(C)o1)N(Cc1ccc2c(c1)OCO2)C(=O)c1snc(C(N)=O)c1N (centres undefined)	-5%	1%	-8%	-18	3%
CCCCS(=O)(=O)N1CCN(C(=N)N[N+](=O)[O-])CC1	-9%	21%	i	-62*	-8%
Cc1ccc(NCc2ccc(O)c3ncccc23)cc1C	-11%	?	-17%	-79*	-9%
CC1=CC(=O)c2ccccc2C1=O	-11%	-6%	-13%	?	-13%
Cn1c(SCC(=O)Nc2ccccc2)nc2ccccc2c1=O	-11%	?	-9%	?	-27%
N=c1n(N)c2ccccc2n1CC(=O)c1ccc(Br)cc1	-20%	13µM*	-28%	38	16%
CCOC(=O)CC(NC(=O)c1cc2cc(Cl)ccc2oc1=O)c1ccc(C)cc1 (centres undefined)	-10%	.	-9%	-8	-7%
Cc1ccc(C)c(-c2cc(C(=O)Nc3nccs3)c3ccccc3n2)c1	.	?	.	-71*	?
CCCCOC(=O)c1ccc(Nc2ncnc3c2cnn3-c2cccc(C)c2)cc1	-3%	.	-16%	-2	-9%
COc1ccc(CCNc2ncnc3nc[nH]c23)cc1	-29%	.	?	.	.
COc1ccc(S(=O)(=O)N2CCN(CCc3ccccc3)CC2)cc1	-2%	?	i	-21	?
O=C1NCN(c2ccccc2)C12CCN(C(c1cccc3ccccc13)c1nnnn1Cc1ccccc1)CC2 (centres undefined)	-7%	.	-7%	-29	-8%
Cc1ccc(C)c(N2CCN(C(=O)Cn3c(=O)c4cccn4c4ccc(F)cc43)CC2)c1	-7%	.	-13%	20	0%
CC(C)(C=O)C1=CC(=O)c2ccccc2C1=O	-13%	7.1µM*	-27%	0	35µM*
Cc1ccccc1Cn1c(=O)n(CCCCC(=O)NCc2ccc3c(c2)OCO3)c(=O)c2ccccc21	-20%	.	?	-33	-27%
COc1ccc(/C=C/C(=O)Nc2ccccc2C(=O)O)cc1OC	.	1%[8.37 µM]	.	-81*	-3%
SMILES	VACV Venus inh	HCV inh	VACV mCherry inh	HCMV inh	FMDV inh
N#C/C(=C\c1ccc(Sc2ccccc2)o1)c1nc2ccccc2[nH]1	-24%	?	-9%	-1	-16%
c1ccc(CCCN2CCN(CCOC(c3ccccc3)c3ccccc3)CC2)cc1	?	7.9µM*	?	-66*	?
C[C@H](O)C#Cc1ccc2c(c1)O[C@@H](CN(C)Cc1ccc(-c3ccccc3)cc1)[C@H](C)CN([C@@H](C)CO)S2(=O)=O	?	.	-23%	-82*	?
Cc1cc2c(cc1C)C(c1ccccc1OC(C)C)CC(=O)N2 (centres undefined)	-18%	8.9µM*	?	18	-13%
CC(C)c1ccc(/C=C/C(=O)NC(=S)NN2CCOCC2)cc1	.	4%	.	-98*	-5%
O=C(Nc1cccc(-n2cccn2)c1)C1CCCN(Cc2cc3ccccc3[nH]2)C1 (centres undefined)	-28%	?	13µM*	-11	-16%
COc1ccc(-n2c(C)c(C(C)=O)c3cc(O)ccc32)cc1	.	-6%	.	-65*	-18%
Cc1cc2ncc(-c3cccc(Br)c3)nc2cc1C	.	.	.	133	.
O=C(Nc1ccc2nn(-c3ccccc3)nc2c1)c1ccc(Br)o1	-4%	?	-10%	-65*	5%
Cc1cc(Cl)c2oc(C(=O)N3CCN(c4ccncc4)CC3)c(C)c2c1	?	1.3µM*	-11%	-40	-15%
CCOc1ccc(CC(=O)Nc2c(C(=O)c3ccc(C)cc3)oc3ccccc23)cc1OCC	-7%	.	-3%	-63*	0%
O=[N+]([O-])c1ccc(Nc2nc(N/N=C/c3cccc(F)c3)nc(N3CCCC3)n2)cc1	-25%	?	-27%	38	?
Cc1cc(C)c(S(=O)(=O)Oc2ccccc2[N+](=O)[O-])c(C)c1	-27%	10µM*	?	?	-26%
COc1cc2nc(N3CCOCC3)nc(NC(C)C)c2cc1OC	-21%	.	-23%	.	.
CNS(=O)(=O)c1cn(CC(=O)N2CCN(c3cccc(C)c3C)CC2)cc1S(=O)(=O)NC	-13%	.	-11%	?	-15%
O=c1n(CC2CO2)c(=O)n(CC2CO2)c(=O)n1CC1CO1 (centres undefined)	?	?	?	-62*	-12%
O=C(c1ccco1)N1CCN(C(=O)c2cc3sccc3n2Cc2ccccc2)CC1	.	-27%	.	-71*	-28%
O=C(OCC(=O)N1CCN(C(=O)c2ccco2)CC1)c1cn(-c2ccccc2)nc1-c1ccccc1	?	2.8µM*	.	7	-7%
CCSc1nnc(C(C)NS(=O)(=O)c2cccc(Cl)c2C)n1C (centres undefined)	0%	.	-1%	.	0%
COC(=O)[C@@H]1CCCN1Cc1ccc2c(c1)CN(Cc1cccn1-c1ccccn1)CCO2	8%	.	-3%	.	-10%
COc1ccc(C2c3c(ncn(CCCN4CCOCC4)c3=N)Oc3ccc4ccccc4c32)cc1OC (centres undefined)	.	22µM*	.	-12	-16%
COc1ccc(C2c3ccc4ccccc4c3Oc3ncn(CCO)c(=N)c32)cc1OC (centres undefined)	?	10µM*	-3%	.	-13%
COc1ccc(C(=O)CC2(O)C(=O)N(Cc3ccccc3)c3ccc(Br)cc32)cc1 (centres undefined)	-13%	.	-21%	9	-3%
Cc1nnc(SCC(=O)N2CCCC(C(=O)c3ccc(Cl)cc3)C2)o1 (centres undefined)	-4%	1%	1%	36	-12%
